Assay results: PubChem BioAssay AID1159580 (chemical genetic matrix, 2015)
Screen size: about 5,500 compounds; about 2,000 (36%) were called active. Inconclusive results (about 18%) are left out. Rule as the data show it: active = normalized growth mostly below about 0.91 (no sharp cut-off); inconclusive = no clear call, values can overlap the other calls; inactive = mostly above about 0.92. The list shows a part of the results.

Test: chemical genetic growth profiling, strain panel (AID 1159580);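 also: tested at 20 µM; growth read once vehicle control cultures reached saturation at 30 °C; 1 = growth at the plate median or of vehicle wells; lower values mean less growth of the strain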
Conditions: growth OD

Measured: normalized growth

COC1=C(OC)C(=O)C(C/C=C(\C)CC/C=C(\C)CC/C=C(\C)CC/C=C(/C)CC/C=C(\C)CC/C=C(\C)CC/C=C(\C)CC/C=C(\C)CC/C=C(\C)CCC=C(C)C)=C(C)C1=O
inactive: S. cerevisiae deletion strains, locus YJR043C, strain POL32, stronger effect = lower value 1.03 | S. cerevisiae deletion strains, locus YJR066W, strain TOR1, stronger effect = lower value 0.982 | S. cerevisiae deletion strains, locus YKL009W, strain mrt4, stronger effect = lower value 1.07 | S. cerevisiae deletion strains, locus YKL068W, stronger effect = lower value 0.99 | S. cerevisiae deletion strains, locus YKL085W, strain MDH1 (second series), stronger effect = lower value 1 | S. cerevisiae deletion strains, locus YKL085W, strain MDH1, stronger effect = lower value 1 | S. cerevisiae deletion strains, locus YKL160W, strain elf1, stronger effect = lower value 0.988 | S. cerevisiae deletion strains, locus YKR001C, strain vps1, stronger effect = lower value 0.999 | S. cerevisiae deletion strains, locus YKR026C, strain gcn3, stronger effect = lower value 0.986 | S. cerevisiae deletion strains, locus YKR091W, strain srl3, stronger effect = lower value 0.98 | S. cerevisiae deletion strains, locus YLL001W, strain dnm1, stronger effect = lower value 0.974 | S. cerevisiae deletion strains, locus YLL026W, stronger effect = lower value 1 | S. cerevisiae deletion strains, locus YLL041C, strain sdh2, stronger effect = lower value 0.973 | S. cerevisiae deletion strains, locus YLR027C, strain aat2, stronger effect = lower value 0.988 | S. cerevisiae deletion strains, locus YLR039C, strain RIC1, stronger effect = lower value 1.04 | S. cerevisiae deletion strains, locus YLR058C, strain SHM2, stronger effect = lower value 0.985 | S. cerevisiae deletion strains, locus YLR102C, strain apc9, stronger effect = lower value 0.994 | S. cerevisiae deletion strains, locus YLR113W, strain HOG1, stronger effect = lower value 0.986 | S. cerevisiae deletion strains, locus YLR221C, strain rsa3, stronger effect = lower value 0.97 | S. cerevisiae deletion strains, locus YLR258W, strain gsy2, stronger effect = lower value 0.982 | S. cerevisiae deletion strains, locus YLR262C, strain YPT6 (second series), stronger effect = lower value 0.942 | S. cerevisiae deletion strains, locus YLR262C, strain YPT6, stronger effect = lower value 0.972 | S. cerevisiae deletion strains, locus YLR268W, strain sec22, stronger effect = lower value 1.03 | S. cerevisiae deletion strains, locus YLR320W, strain mms22, stronger effect = lower value 0.991 | S. cerevisiae deletion strains, locus YLR330W, strain CHS5, stronger effect = lower value 1.01 | S. cerevisiae deletion strains, locus YLR342W, strain FKS1 (second series), stronger effect = lower value 1.1 | S. cerevisiae deletion strains, locus YLR342W, strain FKS1, stronger effect = lower value 0.96 | S. cerevisiae deletion strains, locus YLR357W, strain rsc2, stronger effect = lower value 0.987 | S. cerevisiae deletion strains, locus YLR370C, strain arc18, stronger effect = lower value 0.953 | S. cerevisiae deletion strains, locus YLR371W, strain rom2, stronger effect = lower value 0.99 | S. cerevisiae deletion strains, locus YLR384C, strain iki3, stronger effect = lower value 0.988 | S. cerevisiae deletion strains, locus YLR418C, strain cdc73, stronger effect = lower value 0.997 | S. cerevisiae deletion strains, locus YML016C, strain PPZ1, stronger effect = lower value 1.01 | S. cerevisiae deletion strains, locus YML032C, strain rad52, stronger effect = lower value 0.971 | S. cerevisiae deletion strains, locus YML120C, strain ndi1, stronger effect = lower value 0.985 | S. cerevisiae deletion strains, locus YML124C, strain tub3, stronger effect = lower value 0.99 | S. cerevisiae deletion strains, locus YMR058W, strain fet3, stronger effect = lower value 0.977 | S. cerevisiae deletion strains, locus YMR078C, strain ctf18, stronger effect = lower value 0.992 | S. cerevisiae deletion strains, locus YMR125W, strain sto1, stronger effect = lower value 0.972 | S. cerevisiae deletion strains, locus YMR129W, stronger effect = lower value 0.974 | S. cerevisiae deletion strains, locus YMR205C, strain PFK2, stronger effect = lower value 1.01 | S. cerevisiae deletion strains, locus YMR223W, strain ubp8, stronger effect = lower value 1.01 | S. cerevisiae deletion strains, locus YMR231W, strain pep5, stronger effect = lower value 0.981 | S. cerevisiae deletion strains, locus YMR307W, strain GAS1, stronger effect = lower value 1.13 | S. cerevisiae deletion strains, locus YNL067W, strain RPL9B, stronger effect = lower value 0.995 | S. cerevisiae deletion strains, locus YNL071W, strain lat1, stronger effect = lower value 0.965 | S. cerevisiae deletion strains, locus YNL183C, strain NPR1, stronger effect = lower value 0.982 | S. cerevisiae deletion strains, locus YNL209W, strain ssb2, stronger effect = lower value 0.971 | S. cerevisiae deletion strains, locus YNL233W, strain BNI4, stronger effect = lower value 1 | S. cerevisiae deletion strains, locus YNL248C, strain rpa49, stronger effect = lower value 0.974 | S. cerevisiae deletion strains, locus YNL250W, strain rad50, stronger effect = lower value 0.985 | S. cerevisiae deletion strains, locus YNL271C, strain bni1, stronger effect = lower value 1.02 | S. cerevisiae deletion strains, locus YNL298W, strain CLA4, stronger effect = lower value 0.998 | S. cerevisiae deletion strains, locus YNL307C, strain MCK1, stronger effect = lower value 0.995 | S. cerevisiae deletion strains, locus YNL322C, strain KRE1 (second series), stronger effect = lower value 0.958 | S. cerevisiae deletion strains, locus YNL322C, strain KRE1, stronger effect = lower value 0.994 | S. cerevisiae deletion strains, locus YNR049C, strain mso1, stronger effect = lower value 0.971 | S. cerevisiae deletion strains, locus YNR052C, strain pop2, stronger effect = lower value 1 | S. cerevisiae deletion strains, locus YOL012C, strain htz1 0.872 | S. cerevisiae deletion strains, locus YOL147C, strain pex11, stronger effect = lower value 1 | S. cerevisiae deletion strains, locus YOR001W, strain rrp6, stronger effect = lower value 0.932 | S. cerevisiae deletion strains, locus YOR061W, strain CKA2, stronger effect = lower value 0.981 | S. cerevisiae deletion strains, locus YOR069W, strain VPS5, stronger effect = lower value 1.01 | S. cerevisiae deletion strains, locus YOR070C, strain gyp1, stronger effect = lower value 0.975 | S. cerevisiae deletion strains, locus YOR080W, strain dia2, stronger effect = lower value 0.999 | S. cerevisiae deletion strains, locus YOR083W, strain WHI5, stronger effect = lower value 0.998 | S. cerevisiae deletion strains, locus YOR106W, strain vam3, stronger effect = lower value 0.973 | S. cerevisiae deletion strains, locus YOR136W, strain idh2, stronger effect = lower value 0.998 | S. cerevisiae deletion strains, locus YOR144C, strain elg1, stronger effect = lower value 0.987 | S. cerevisiae deletion strains, locus YOR184W, strain ser1, stronger effect = lower value 1 | S. cerevisiae deletion strains, locus YOR231W, strain MKK1, stronger effect = lower value 1.05 | S. cerevisiae deletion strains, locus YOR265W, strain rbl2, stronger effect = lower value 0.99 | S. cerevisiae deletion strains, locus YOR270C, strain vph1, stronger effect = lower value 0.967 | S. cerevisiae deletion strains, locus YOR290C, strain snf2, stronger effect = lower value 0.992 | S. cerevisiae deletion strains, locus YOR316C, strain cot1, stronger effect = lower value 0.994 | S. cerevisiae deletion strains, locus YPL051W, strain arl3, stronger effect = lower value 1 | S. cerevisiae deletion strains, locus YPL055C, strain LGE1, stronger effect = lower value 1.02 | S. cerevisiae deletion strains, locus YPL078C, strain atp4, stronger effect = lower value 0.965 | S. cerevisiae deletion strains, locus YPL106C, strain sse1, stronger effect = lower value 0.963 | S. cerevisiae deletion strains, locus YPL240C, strain hsp82, stronger effect = lower value 0.982 | S. cerevisiae deletion strains, locus YPL241C, strain CIN2, stronger effect = lower value 0.996 | S. cerevisiae deletion strains, locus YPL256C, strain CLN2, stronger effect = lower value 1.04 | S. cerevisiae deletion strains, locus YPR119W, strain clb2, stronger effect = lower value 0.981 | S. cerevisiae deletion strains, locus YPR141C, strain kar3, stronger effect = lower value 0.981 | S. cerevisiae deletion strains, locus YPR163C, strain tif3, stronger effect = lower value 0.992 | S. cerevisiae deletion strains, locus YPR167C, strain met16, stronger effect = lower value 0.982 | S. cerevisiae deletion strains, strain wtn01, stronger effect = lower value 1.02 | S. cerevisiae strains, strain wild type, stronger effect = lower value 1.01
